PubChem BioAssay (NCATS)
Unmarked numbers belong to inactive results. Entries that show only a call come without a potency. Activity calls are given as the source filed them. Calls follow the shape of the dose curve; as a rule, active = well fitted inhibition curve with a large enough effect; inconclusive = small, poorly fitted or top-dose-only effect; inactive = flat fitted curve, though single readings scatter.

These compounds were tested against Luciferin 4-monooxygenase (Photinus pyralis) (UniProt P08659) (assay: Primary firefly luciferase (FLuc) qHTS assay for identification of artifact compounds. (AID 1845220; also: nearly all actives have a fitted effect of over 60% in size)). Conditions: purified firefly luciferase, luminescence, 5 min; series mostly up to 54.1 µM.
Summary of the method: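 D-luciferin and ATP (10 uM each, final) in Tris acetate buffer pH 7.6 were incubated with compounds for 15 min at room temperature. The reaction was started with 10 nM Photinus pyralis luciferase and luminescence read after 5 min. Percent inhibition was fitted to a 4-parameter Hill equation.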

Compound	Potency	activity change, negative = inhibition
COc1cc2ncnc(Nc3cc(Br)c(O)c(Br)c3)c2cc1OC	inactive	–
O=C(CC12CC3CC(CC(C3)C1)C2)Nc1cccc2nc(NCCNCCO)ccc12	inactive	–
CC1=C(C(=O)Nc2cc3cn[nH]c3cc2F)C(c2ccc(C(F)(F)F)cc2)CC(=O)N1 (stereo unspecified)	inactive	–
C=CC(=O)Nc1cccc(Sc2nc(Nc3ccc(N4CCN(C)CC4)cc3)ncc2Cl)c1	inactive	–
O=C(CCCN1CCN(c2ccc(F)cc2)CC1)NC1c2ccccc2CSc2ccccc21 (stereo unspecified)	inactive	–
CN(C)c1ccc(-c2nc3ncc(Cl)c(N4CCN(CC(=O)Nc5nccs5)CC4)c3[nH]2)cc1	inactive	–
COc1nccc(-c2c(-c3ccc(F)cc3)ncn2C2CCNCC2)n1	inactive	–
Cc1csc(-c2nnc(Nc3ccc(Oc4ncccc4-c4ccnc(N)n4)cc3)c3ccccc23)c1	inactive	–
C[C@@]1(C(=O)Nc2ccc(F)nc2)CCCN1c1nc(Nc2cc(C3CC3)[nH]n2)c2cccn2n1	inactive	–
O=C1C(c2c(O)[nH]c3ccccc23)=Nc2ccccc21	inactive	–
CCCCC(F)(F)[C@@]1(O)CC[C@H]2[C@H](CC(=O)[C@@H]2CCCCCCC(=O)O)O1	inactive	–
Cc1c(C(=O)Nc2ccc(N3C[C@@H](C)O[C@@H](C)C3)nc2)cccc1-c1ccc(OC(F)(F)F)cc1	inactive	–
Cc1cnc(CNC(=O)c2c(=O)c3ccc(N4CCCN(C)CC4)nc3n3c2sc2ccccc23)cn1	–	3.83% [at 11.6 µM]
CCn1c(-c2nonc2N)nc2cncc(CNC3CCNCC3)c21	inactive	–
Cc1cc2c(cc1C1(c3ccc(C(=O)O)cn3)CC1)C(C)(C)CCC2(C)C	inactive	–
NS(=O)(=O)c1cc(Cl)c(Cl)c(S(N)(=O)=O)c1	inactive	–
O=C(Nc1cccc(C(F)(F)F)c1)Nc1cc(S(=O)(=O)NC2CC2)ccc1-c1ccsc1	inactive	–
COc1cc2nccc(Oc3ccc(NC(=O)Nc4cc(C)on4)c(Cl)c3)c2cc1OC	inactive	–
CCNC(=O)c1noc(-c2cc(C(C)C)c(O)cc2O)c1-c1ccc(CN2CCOCC2)cc1	inactive	–
CCN1CCN(c2ccc(Nc3cc(N(C)C(=O)Nc4c(Cl)c(OC)cc(OC)c4Cl)ncn3)cc2)CC1	inactive	–
c1ccc(CNc2nc(N3CCOc4ccccc43)nc3c2CCCC3)cc1	inactive	–
